DUX4 txn inh: blocks DUX4-driven transcriptional activation; 293T-iDUX4 ZSCAN4-Gaussia luciferase reporter, 24 h; stronger effect = lower value; activity change, negative = inhibition, % (concentration not given with the values); 37,000 compounds, 0.8% hits;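 active = mean inhibition of at least 10% in the main channel, exceeding the control channel by a set limit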;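 also: 0% = median of neutral control wells and -100% = median of positive control wells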
An asterisk follows results filed as active; ! = not confirmed by another sample. The sample as a whole holds a higher share of hits than the screen did.

SMILES	DUX4 txn inh
O=C(C[C@H]1CC[C@H]2[C@@H](COC[C@H](O)CN2CC2CCCCC2)O1)NCc1ccc(Cl)cc1	-4
CN1CCCCN2[C@H](C1)[C@H](c1ccc(Br)cc1)[C@@H]2CO	18
COCC#Cc1ccc([C@@H]2[C@H]3CN(Cc4cccnc4)CCCCN3[C@H]2CO)cc1	6
OC[C@H]1[C@@H](c2ccc(-c3cccc(F)c3)cc2)[C@H]2CN(CCC(F)(F)F)CCCCN21	-47*
Cc1ccccc1S(=O)(=O)N1[C@H](C#N)[C@H](c2ccc(-c3ccc(F)cc3)cc2)[C@H]1CO	-4
CN(C)C(=O)c1ccc(-c2ccc([C@@H]3[C@@H](CO)N4CCCCN(CCC(F)(F)F)C[C@@H]34)cc2)cc1	11
Cc1ccccc1S(=O)(=O)N1C[C@@H]2N[C@H](C1)C2c1ccc(/C=C/c2ccccc2)cc1 (stereo partly drawn)	-37*
COc1cccc(-c2ccc(C3[C@H]4CNC[C@@H]3N4S(=O)(=O)c3cn(C)cn3)cc2)c1 (stereo partly drawn)	14
COc1cccc(S(=O)(=O)Nc2ccc3c(c2)C(=O)N(C)C[C@@H](OC)[C@H](C)CN(Cc2ccccc2F)[C@H](C)CO3)c1	-26*
C[C@H]1CN([C@@H](C)CO)C(=O)Cc2cc(NC(=O)C3CCCCC3)ccc2O[C@@H]1CN(C)S(=O)(=O)c1ccc(F)cc1	0
COc1ccccc1C#Cc1ccc2c(c1)[C@@H]1[C@@H](CCN1C(=O)c1cccc(F)c1)[C@H](CO)N2	-6
COc1ccc(C[C@@H]2CCn3nncc3COC[C@@H](c3ccccc3)NC2=O)cc1	-3
CN(C)C(=O)c1ccc(-c2ccc([C@H]3[C@@H](CO)N4CCCCN(CCC(F)(F)F)C[C@@H]34)cc2)cc1	6
CN1c2ccc(-c3cccc(F)c3)cc2[C@H]2[C@H](CCN2C(=O)C2CCC2)[C@H]1CO	-7
CN(C)C(=O)c1ccc(-c2ccc([C@H]3[C@H]4CN(CCC(F)(F)F)CCCCN4[C@H]3CO)cc2)cc1	8
CCC(=O)N1C[C@@H](O)COC[C@@H]2O[C@H](CC(=O)N3CCCCC3)CC[C@H]21	6
C[C@@H]1CN([C@H](C)CO)C(=O)c2c(c3ccccc3n2C)-c2ccccc2CO[C@@H]1CN(C)S(C)(=O)=O	17
COCC(=O)N1[C@H](C#N)[C@H](c2ccccc2C2=CCCCC2)[C@@H]1CO	3
COc1cccc(-c2ccc(C3[C@@H]4CN(S(=O)(=O)c5ccccc5)C[C@H]3N4)cc2)c1 (stereo partly drawn)	-20*
COCC#Cc1ccc([C@@H]2[C@H](CO)N3CCCCN(Cc4ccncc4)C[C@@H]23)cc1	17
N#C[C@@H]1[C@H](c2ccccc2-c2ccccc2F)[C@@H](CO)N1C(=O)C1CCC1	3
C[C@@H]1CN([C@H](C)CO)C(=O)c2c(c3ccccc3n2C)-c2ccccc2CO[C@@H]1CN(C)C(=O)Nc1ccccc1C(F)(F)F	-1
COCC#Cc1ccc([C@H]2[C@H]3CN(Cc4cccnc4)CCCCN3[C@H]2CO)cc1	29
C[C@H](CO)N1C[C@H](C)[C@H](CN(C)Cc2ccccc2C(F)(F)F)OCc2ccccc2-c2c(n(C)c3ccccc23)C1=O	-59*
COc1ccc2c3c(n(C)c2c1)[C@H](CO)N(C(C)=O)CC31CN(Cc2nccs2)C1	16
SMILES	DUX4 txn inh
CN(C)C(=O)c1ccc(-c2ccc([C@@H]3[C@@H](CO)N4CCCCN(CCC(F)(F)F)C[C@H]34)cc2)cc1	7
OC[C@@H]1[C@@H](c2ccc(-c3cccc(F)c3)cc2)[C@@H]2CN(Cc3cncnc3)CCCCN12	27
CS(=O)(=O)N1C[C@@H]2N[C@H](C1)[C@@H]2c1ccc(-c2ccccc2)cc1	-51*
CN1C(=O)c2cc(NC(=O)c3ccc(Cl)cc3)ccc2OC[C@@H]2O[C@@H](CC(=O)O)CC[C@@H]21	-4
CCC(=O)N1CCCCN2[C@H](C1)[C@@H](c1ccc(-c3cccc(C#N)c3)cc1)[C@@H]2CO	4
Cc1cccc(-c2ccc([C@H]3[C@H]4CN(CCC(F)(F)F)CCCCN4[C@H]3CO)cc2)c1	-49*
CNC[C@H]1OCCCC[C@H](C)Oc2ccc(NS(=O)(=O)c3ccc(F)cc3)cc2C(=O)N([C@@H](C)CO)C[C@@H]1C	1
C/C=C/c1ccc([C@H]2[C@@H](CO)N3CCCCN(C(=O)Nc4ccc(F)cc4)C[C@@H]23)cc1	15
CC(C)NC(=O)N1CC2(C1)[C@@H](c1ccccc1)[C@@H](CO)N2C(=O)C1CCCC1	8
O=C(C1CCCC1)N1CC2(C1)[C@@H](c1ccccc1)[C@H](CO)N2C(=O)NC1CCCC1	1
CCCNC(=O)N1C[C@@H]2N[C@H](C1)C2c1ccc(-c2cccnc2)cc1 (stereo partly drawn)	-1
N#Cc1cccc(-c2ccc(C3[C@H]4CNC[C@@H]3N4Cc3cccc(-c4ccncc4)c3)cc2)c1 (stereo partly drawn)	-5

Source: PubChem BioAssay
